PubChem BioAssay AID1159554 (Broad Institute, 2015)
The campaign covered roughly 94,000 compounds. About 2,100 (2.2%) were called active. Cut-off read from the data, not from the text of the source: active = activity change below about -80%; inconclusive = no clear call, values can overlap the other calls; inactive = above that. The sample as a whole holds a higher share of actives than the screen did.

Assay: P. falciparum Dd2 growth inhibitors, primary screen, SYBR Green fluorescence, single dose replicates (AID 1159554)
Conditions: 72 h, at 10 µM, hits give low values

Row | Compound | activity change
1 | COc1ccc2c3c([nH]c2c1)[C@H](CO)N(C(=O)c1ccccc1)CC31CCN(S(=O)(=O)c2cccs2)CC1 | 23.2% (inactive)
2 | CC(C)NC(=O)Nc1ccc2c(c1)CC(=O)N([C@H](C)CO)C[C@@H](C)[C@@H](CN(C)Cc1ccc(C(=O)Nc3ccccc3N)cc1)O2 | -49.7% (inactive)
3 | CNC[C@H]1Oc2cc(C#Cc3ccccc3)ccc2S(=O)(=O)N([C@@H](C)CO)C[C@@H]1C | -85% (active)
4 | COc1ccc2c3c([nH]c2c1)[C@@H](CO)N(Cc1cc(F)ccc1F)CC31CCN(C(=O)C2CCC2)CC1 | -88% (active)
5 | COc1ccc2c3c(n(C)c2c1)[C@H](CO)N(Cc1ccccc1F)CC31CN(C(=O)C2CCC2)C1 | -14.5% (inactive)
6 | C[C@H](CO)N1C[C@H](C)[C@@H](CN(C)Cc2ccc3c(c2)OCO3)OCCCC[C@H](C)Oc2ccc(NC(=O)Nc3ccc(C(F)(F)F)cc3)cc2C1=O | -41.8% (inactive)
7 | CC(C)NC(=O)N(C)C[C@@H]1OCCCC[C@@H](C)Oc2ccc(NC(=O)CCCN(C)C)cc2C(=O)N([C@@H](C)CO)C[C@@H]1C | -5.33% (inactive)
8 | O=C(Nc1ccc(F)cc1)N1CCCCN2[C@H](CO)[C@H](c3ccc(C#Cc4ccccc4)cc3)[C@H]2C1 | -83.4% (active)
9 | O=C(C[C@@H]1CC[C@H]2[C@@H](COC[C@H](O)CN2S(=O)(=O)c2ccccc2)O1)NCCN1CCCC1 | -4.83% (inactive)
10 | COc1ccc2c3c([nH]c2c1)[C@H](CO)N(C(=O)Nc1ccc(F)cc1)CC31CCN(C(=O)c2ccccn2)CC1 | -79.3% (inactive)
11 | C[C@@H]1CN([C@@H](C)CO)S(=O)(=O)c2ccc(C#Cc3ccccc3)cc2O[C@@H]1CN(C)C(=O)C1CC1 | -82.5% (active)
12 | O=C(C[C@@H]1CC[C@H]2[C@@H](COC[C@@H](O)CN2CC2CC2)O1)NCc1ccc(Cl)cc1 | -0.915% (inactive)
13 | CC(C)NC(=O)Nc1ccc2c(c1)C(=O)N([C@H](C)CO)C[C@H](C)[C@H](CN(C)C(=O)Nc1ccc(C(F)(F)F)cc1)OCCCC[C@@H](C)O2 | 1.85% (inactive)
14 | CO[C@H]1CN(C)C(=O)c2cc(NC(=O)c3cnccn3)ccc2OC[C@H](C)N(C(=O)C2CC2)C[C@H]1C | -22.3% (inactive)
15 | C[C@H]1CCCCO[C@@H](CN(C)Cc2ccc(C(F)(F)F)cc2)[C@@H](C)CN([C@@H](C)CO)C(=O)c2cc(NC(=O)Nc3ccccc3)ccc2O1 | -74.7% (inactive)
16 | CCCNC(=O)N1CCC2(CC1)CN(Cc1ccccc1)[C@H](CO)c1[nH]c3cc(OC)ccc3c12 | -59.4% (inactive)
17 | O=C(C1CCCC1)N1[C@@H](CO)[C@@H](c2ccccc2)C12CN(Cc1ccc(F)cc1)C2 | -28% (inactive)
18 | COc1ccc2c3c([nH]c2c1)[C@H](CO)N(Cc1cccc(F)c1)CC31CCN(Cc2ccccn2)CC1 | -92.5% (active)
19 | COCC(=O)Nc1ccc2c(c1)C(=O)N(C)[C@@H]1CC[C@@H](CC(=O)NCc3cccc(F)c3)O[C@@H]1CO2 | 5.24% (inactive)
20 | O=C(CC1CC1)N1CC[C@@H]2[C@@H](CO)Nc3ccc(-c4ccccc4)cc3[C@@H]21 | 4.83% (inactive)

Row | Compound | activity change
21 | C[C@@H]1CN([C@H](C)CO)C(=O)c2cccc(NC(=O)c3cnccn3)c2O[C@@H]1CN(C)Cc1ccc(C(=O)Nc2ccccc2N)cc1 | -88.3% (active)
22 | C[C@H]1CN([C@@H](C)CO)C(=O)c2c(c3ccccc3n2C)-c2ccccc2CO[C@@H]1CN(C)Cc1ccc2c(c1)OCCN2C | -31.4% (inactive)
23 | CCCNC(=O)C[C@@H]1CC[C@H]2[C@@H](COc3ccc(NC(=O)C4CCCC4)cc3C(=O)N2C)O1 | 5.93% (inactive)
24 | COc1ccc2c3c(n(C)c2c1)[C@H](CO)N(C(=O)C1CCCC1)CC31CCN(C(=O)c2ccncc2)CC1 | -53.1% (inactive)
25 | C/C=C/c1ccc([C@H]2[C@@H](CO)N(C(=O)NCCC)[C@H]2CN(C)C(C)=O)cc1 | 0.514% (inactive)
26 | CCCN1C[C@@H](C)[C@@H](OC)CN(C)C(=O)c2ccc(NC(=O)c3ccc(F)cc3)cc2OC[C@@H]1C | -14.3% (inactive)
27 | COc1cccc(C#Cc2ccc3c(c2)[C@H]2[C@H](CCN2C(=O)CC2CC2)[C@H](CO)N3)c1 | -67.1% (inactive)
28 | C/C=C/c1ccc([C@@H]2[C@H](CO)N(CC3CCCC3)C23CN(C(=O)CC2CC2)C3)cc1 | -85% (active)
29 | O=C(N[C@@H]1C=C[C@H](CC(=O)N2CCOCC2)O[C@H]1CO)c1ccccn1 | 34% (inactive)
30 | CCCNC(=O)N1[C@H](CO)[C@H](c2ccccc2)[C@H]1CNC(=O)C1CCCCC1 | 6.57% (inactive)
31 | COc1ccc2c3c([nH]c2c1)[C@H](CO)N(Cc1nccs1)CC31CCN(Cc2ccncc2)CC1 | -85.5% (active)
32 | CCCN(C)C[C@H]1Oc2cc(C#CCC(C)C)ccc2S(=O)(=O)N([C@H](C)CO)C[C@H]1C | -26.1% (inactive)
33 | C[C@@H]1CN([C@@H](C)CO)C(=O)c2cc(/C=C/c3ccccc3)cnc2O[C@H]1CN(C)C(=O)C1CCC1 | -56.3% (inactive)
34 | COCC(=O)Nc1ccc2c(c1)OC[C@H](C)N(C(=O)Cc1ccccn1)C[C@H](C)[C@@H](OC)CN(C)C2=O | 41.2% (inactive)
35 | C[C@H](CO)N1C[C@H](C)[C@@H](CN(C)S(C)(=O)=O)OCCCC[C@H](C)Oc2ccc(NC(=O)Nc3ccc(C(F)(F)F)cc3)cc2C1=O | 30.4% (inactive)
36 | C[C@H]1CN([C@@H](C)CO)C(=O)Cc2cc(NS(=O)(=O)c3ccccc3)ccc2O[C@H]1CN(C)Cc1ccc(C(=O)Nc2ccccc2N)cc1 | -77.2% (inactive)
37 | CN1c2ccc(Br)cc2[C@@H]2[C@@H](CCN2C(=O)C2CCCCC2)[C@H]1CO | 11.1% (inactive)
38 | COc1ccc2c3c(n(C)c2c1)[C@H](CO)N(Cc1cccnc1)CC31CCN(Cc2cccnc2)CC1 | -77.6% (inactive)
39 | COc1ccc(NC(=O)Nc2cccc3c2O[C@@H](CN(C)C(=O)NC(C)C)[C@H](C)CN([C@H](C)CO)C3=O)cc1 | -26.3% (inactive)
40 | COc1ccc(NC(=O)Nc2cccc3c2O[C@H](CN(C)C(=O)Nc2ccc(F)cc2)[C@@H](C)CN([C@@H](C)CO)C3=O)cc1 | -19.9% (inactive)

Row | Compound | activity change
41 | COc1cccc(CNC(=O)C[C@@H]2C=C[C@@H](NC(=O)C3CCC3)[C@@H](CO)O2)c1 | 37.9% (inactive)
42 | C[C@H]1CN([C@@H](C)CO)C(=O)c2cccc(NC(=O)c3cnccn3)c2O[C@@H]1CN(C)Cc1ccc(Oc2ccccc2)cc1 | -3.4% (inactive)
43 | CCCNC(=O)N1CC2(C1)CN(Cc1cccc(F)c1)[C@@H](CO)c1[nH]c3cc(OC)ccc3c12 | -63.2% (inactive)
44 | COc1ccc2c3c([nH]c2c1)[C@@H](CO)N(C(=O)NC(C)C)CC31CCN(C(=O)c2ccccn2)CC1 | -13% (inactive)
45 | CCC(=O)N1CC2(C1)CN(Cc1cc(F)ccc1F)[C@@H](CO)c1[nH]c3cc(OC)ccc3c12 | -89.9% (active)
46 | COc1ccc2c3c([nH]c2c1)[C@H](CO)N(C(=O)Nc1ccc(F)cc1)CC31CCN(CC2CCOCC2)CC1 | -81.3% (active)
47 | CCC(=O)N1CC2(CN(Cc3cccnc3)C2)c2c(n(C)c3cc(OC)ccc23)[C@@H]1CO | -20.9% (inactive)
48 | Cc1noc(C)c1S(=O)(=O)Nc1ccc2c(c1)C(=O)N([C@@H](C)CO)C[C@H](C)[C@@H](CN(C)C(=O)Nc1cccc3ccccc13)OCCCC[C@H](C)O2 | -88.5% (active)
49 | C[C@H](CO)N1C[C@H](C)[C@@H](CN(C)CC2CCCCC2)Oc2ccc(NS(=O)(=O)c3cccs3)cc2CC1=O | -7.92% (inactive)
50 | C[C@@H]1CCCCO[C@@H](CN(C)Cc2ccc(Cl)c(Cl)c2)[C@H](C)CN([C@H](C)CO)C(=O)c2cc(NC(=O)Nc3ccc(F)cc3)ccc2O1 | -83% (active)
51 | COc1ccc(-c2cnc3c(c2)C(=O)N([C@@H](C)CO)C[C@H](C)[C@@H](CN(C)C(=O)C2CC2)O3)cc1 | 13.9% (inactive)
52 | CC(=O)N(C)C[C@H]1Oc2cc(C#Cc3ccccc3F)ccc2S(=O)(=O)N([C@H](C)CO)C[C@@H]1C | -24.1% (inactive)
53 | CCCNC(=O)NC[C@H]1[C@H](c2ccc(C3=CCCCC3)cc2)[C@H](CO)N1C(C)=O | -9.89% (inactive)
54 | CNC[C@@H]1OCCCC[C@H](C)Oc2ccc(NC(=O)Nc3ccccc3)cc2C(=O)N([C@H](C)CO)C[C@H]1C | 31% (inactive)
55 | COc1ccc(S(=O)(=O)N(C)C[C@H]2OCCCC[C@H](C)Oc3ccc(NC(=O)CCC(F)(F)F)cc3C(=O)N([C@@H](C)CO)C[C@@H]2C)cc1 | -55.8% (inactive)
56 | COc1ccc(NC(=O)Nc2ccc3c(c2)C(=O)N([C@H](C)CO)C[C@H](C)[C@H](CN(C)Cc2ccncc2)OCCCC[C@H](C)O3)cc1 | 29.4% (inactive)
57 | Cc1ccc(S(=O)(=O)Nc2ccc3c(c2)C(=O)N([C@H](C)CO)C[C@@H](C)[C@H](CN(C)Cc2ccccc2)OCCCC[C@H](C)O3)cc1 | -43.7% (inactive)
58 | C[C@@H]1CN([C@@H](C)CO)S(=O)(=O)c2ccc(/C=C/c3ccccc3)cc2O[C@H]1CN(C)C(=O)C1CC1 | -88.7% (active)
